In PubChem BioAssay (NCATS):
Inconclusive results are not listed. Active and inactive are the calls of the source. Unless noted, the call rests on the fitted dose curve; in most records, active means well fitted curve in either direction with a large enough effect (not every such curve was filed as active); inconclusive means small, poorly fitted or top-dose-only effect, or another doubt; inactive means flat fitted curve, though single readings scatter.

What was measured:
[1] = biological target: Lysosomal acid glucosylceramidase (Homo sapiens) (UniProt P04062); assay: Glucocerebrosidase-p2 (AID 348; in the data active means potency below about 10 µM; further: potency means the concentration at half of the fitted maximal effect); conditions: purified GBA, blue fluorogenic substrate, 40 min
Lysosomal acid glucosylceramidase (Homo sapiens), sequence (P04062 whole entry, looked up): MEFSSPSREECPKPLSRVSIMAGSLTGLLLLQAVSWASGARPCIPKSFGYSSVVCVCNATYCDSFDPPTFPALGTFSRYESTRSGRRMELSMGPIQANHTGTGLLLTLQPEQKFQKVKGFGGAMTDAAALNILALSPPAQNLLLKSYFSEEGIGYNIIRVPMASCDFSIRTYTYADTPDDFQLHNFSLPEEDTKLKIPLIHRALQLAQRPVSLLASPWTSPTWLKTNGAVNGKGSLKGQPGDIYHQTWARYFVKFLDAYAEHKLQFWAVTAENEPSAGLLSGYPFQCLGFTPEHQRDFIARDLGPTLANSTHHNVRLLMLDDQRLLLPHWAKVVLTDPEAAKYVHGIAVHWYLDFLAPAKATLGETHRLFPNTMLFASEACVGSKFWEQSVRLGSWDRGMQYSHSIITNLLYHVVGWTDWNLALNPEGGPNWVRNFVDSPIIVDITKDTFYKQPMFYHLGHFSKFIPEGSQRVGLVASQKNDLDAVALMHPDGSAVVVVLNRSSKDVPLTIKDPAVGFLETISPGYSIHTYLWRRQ
In short: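 Compounds titrated from 0.6 nM upwards against 0.2 nM enzyme in pH 5.9 citric acid/KH2PO4, taurocholate, tween-20; blue fluorogenic substrate 80 uM, 40 min room temperature, stopped and read Ex 365/Em 440 for AC50.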

[2] = AP1 Signaling Pathway (AID 357); conditions: ME-180 AP-1-bla reporter, EGF-induced, beta-lactamase ratio, 5 h; at 7.69 µM (top of the series) unless noted; further: on the % scale 0 is the no-effect control and ±100 the full control effect
In short: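 ME-180 cells with beta-lactamase reporter under AP-1 response element, stimulated with EC50 EGF; compounds tested in titration series, 5 h at 37 °C. CCF4 substrate added 2.5 h at room temperature; 460/530 nm emission ratio gave %activity and AC50.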

[3] = biological target: Cytochrome P450 1A2 (Homo sapiens) (UniProt P05177); assay: p450-cyp1a2 (AID 410; calls by dose curve; further: potency means the concentration at half of the fitted maximal effect;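 on activity change, negative = inhibition: -100% = full effect of reference inhibitor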)
Cytochrome P450 1A2 (Homo sapiens), sequence (P05177 whole entry, looked up): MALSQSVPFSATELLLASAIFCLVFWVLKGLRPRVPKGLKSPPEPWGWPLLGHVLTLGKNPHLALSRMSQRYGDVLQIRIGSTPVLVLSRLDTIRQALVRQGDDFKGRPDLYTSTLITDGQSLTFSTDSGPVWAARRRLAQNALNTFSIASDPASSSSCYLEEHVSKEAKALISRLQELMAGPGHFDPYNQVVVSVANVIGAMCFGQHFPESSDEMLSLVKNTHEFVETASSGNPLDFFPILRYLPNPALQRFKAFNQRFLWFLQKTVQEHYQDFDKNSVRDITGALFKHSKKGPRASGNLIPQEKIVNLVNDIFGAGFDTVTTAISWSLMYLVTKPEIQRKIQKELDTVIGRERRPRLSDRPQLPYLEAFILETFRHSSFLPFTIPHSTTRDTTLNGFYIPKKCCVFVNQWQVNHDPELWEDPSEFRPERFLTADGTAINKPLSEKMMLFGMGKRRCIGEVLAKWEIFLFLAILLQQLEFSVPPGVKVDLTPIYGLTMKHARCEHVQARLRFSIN
In short: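 Human CYP1A2 (20nM) demethylated Luciferin-ME at its Km (100uM) in 100mM KPO4. After 10 min compound preincubation, NADPH regeneration ran the reaction 60 min at room temperature. Luciferin was read by luminescence, normalized to 57 uM furafylline.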

[4] = NFAT Signaling Pathway (AID 444); conditions: Jurkat NFAT-bla M1, carbachol, beta-lactamase ratio, 5 h; at 7.69 µM (top of the series) unless noted;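 further: carbachol stimulus at about its EC50 of 1 µM final; on the % scale 0 is the no-effect control and ±100 the full control effect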
In short: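 Read-out: CCF4 FRET ratio (460 nm/530 nm) after 1 h RT dye loading, used for %activity and AC50 from titration series. Cells: Jurkat NFAT-β-lactamase/M1 line, treated with compound plus 1 uM carbachol for 5 h, 37 °C.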

[5] = Stat Signaling Pathway (AID 446); conditions: ME-180 (cervical carcinoma) SIE beta-lactamase reporter, IL-6 stimulated, 5 h; at 7.69 µM (top of the series) unless noted;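 further: ME-180 cervical cancer cells given 40 pM IL-6 alongside compound; SIE-controlled beta-lactamase reporter measured as 460/530 nm FRET emission ratio; on the % scale 0 is the no-effect control and ±100 the full control effect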
In short: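 IL-6/STAT signaling read in ME-180 cells via an SIE beta-lactamase reporter. Stimulus was 40 pM IL-6 (its AC50) for 5 hrs, so both activation and inhibition register.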

[6] = biological target: Glucocorticoid receptor (Homo sapiens) (UniProt P04150); assay: GR-GFP Redistribution (AID 450;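 active means compounds whose dose series gives a full or clear partial fitted curve of increased nuclear translocation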; further: potency means the concentration at half of the fitted maximal effect); conditions: U2OS GR-GFP nuclear translocation, laser cytometry, 2 h
Glucocorticoid receptor (Homo sapiens), sequence (P04150 whole entry, looked up, the tested form may be a part): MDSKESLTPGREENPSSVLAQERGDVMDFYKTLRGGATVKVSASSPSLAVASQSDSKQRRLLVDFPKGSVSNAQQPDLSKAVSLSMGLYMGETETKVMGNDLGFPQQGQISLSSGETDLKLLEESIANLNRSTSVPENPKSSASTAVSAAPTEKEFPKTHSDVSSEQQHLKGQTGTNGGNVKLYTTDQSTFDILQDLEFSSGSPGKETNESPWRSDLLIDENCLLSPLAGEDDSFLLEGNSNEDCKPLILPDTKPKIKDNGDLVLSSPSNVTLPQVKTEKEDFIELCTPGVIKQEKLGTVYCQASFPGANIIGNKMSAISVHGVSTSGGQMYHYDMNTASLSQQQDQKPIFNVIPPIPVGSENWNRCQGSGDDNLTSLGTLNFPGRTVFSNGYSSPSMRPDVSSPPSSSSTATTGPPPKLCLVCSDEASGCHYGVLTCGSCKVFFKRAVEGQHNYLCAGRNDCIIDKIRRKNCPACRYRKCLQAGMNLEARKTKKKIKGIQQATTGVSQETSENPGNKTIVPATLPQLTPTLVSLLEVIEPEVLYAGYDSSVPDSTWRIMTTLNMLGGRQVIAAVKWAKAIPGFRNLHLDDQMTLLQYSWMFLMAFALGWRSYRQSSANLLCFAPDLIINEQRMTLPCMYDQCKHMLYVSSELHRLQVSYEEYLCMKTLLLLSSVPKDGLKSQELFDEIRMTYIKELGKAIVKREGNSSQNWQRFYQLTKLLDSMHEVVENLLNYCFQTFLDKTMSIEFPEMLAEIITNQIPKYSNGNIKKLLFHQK

[7] = biological target: Glucocorticoid receptor (Homo sapiens) (UniProt P04150); assay: GR-EFC Redistribution (AID 451; calls by dose curve; further: potency means the concentration at half of the fitted maximal effect); conditions: CHO-K1 GR-EFC translocation, beta-gal luminescence, 2 h
In short: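 Translocation of GR-ED fusion to nuclear EA restores b-gal, read by luminescence after 1 h room-temperature detection. Engineered CHO-K1 biosensor cells, 1,000/well, exposed 2 h at 37 C to titrations up to 46 uM final.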

[8] = biological target: Mitogen-activated protein kinase 10 (Mus musculus) (UniProt Q61831); assay: JNK3 AlphaScreen Assay (AID 530);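 further: kinase came from lysate of stimulated human HepG2 cells; signal reports phosphorylation of biotinylated GST-cJun 1-79 at Ser73 with 10 µM ATP; on the % scale 0 is the no-effect control and ±100 the full control effect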
In short: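 Room-temperature AlphaScreen kinase assay; pre-activated HepG2 lysate as JNK3 source, biotin-GST-cJun(1-79) substrate, 10 uM ATP, compound 15 min preincubation.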

[9] = biological target: 3',5'-cyclic-AMP phosphodiesterase 4B (Homo sapiens) (UniProt Q07343); assay: qHTS Assay for Inhibitors of PDE-IV (AID 607; active means well fitted activation curve with a large enough effect in the main read-out, with a control signal flat, not every such curve was filed as active; further: % of control where 0% means no effect)
3',5'-cyclic-AMP phosphodiesterase 4B (Homo sapiens), sequence (Q07343 whole entry, looked up): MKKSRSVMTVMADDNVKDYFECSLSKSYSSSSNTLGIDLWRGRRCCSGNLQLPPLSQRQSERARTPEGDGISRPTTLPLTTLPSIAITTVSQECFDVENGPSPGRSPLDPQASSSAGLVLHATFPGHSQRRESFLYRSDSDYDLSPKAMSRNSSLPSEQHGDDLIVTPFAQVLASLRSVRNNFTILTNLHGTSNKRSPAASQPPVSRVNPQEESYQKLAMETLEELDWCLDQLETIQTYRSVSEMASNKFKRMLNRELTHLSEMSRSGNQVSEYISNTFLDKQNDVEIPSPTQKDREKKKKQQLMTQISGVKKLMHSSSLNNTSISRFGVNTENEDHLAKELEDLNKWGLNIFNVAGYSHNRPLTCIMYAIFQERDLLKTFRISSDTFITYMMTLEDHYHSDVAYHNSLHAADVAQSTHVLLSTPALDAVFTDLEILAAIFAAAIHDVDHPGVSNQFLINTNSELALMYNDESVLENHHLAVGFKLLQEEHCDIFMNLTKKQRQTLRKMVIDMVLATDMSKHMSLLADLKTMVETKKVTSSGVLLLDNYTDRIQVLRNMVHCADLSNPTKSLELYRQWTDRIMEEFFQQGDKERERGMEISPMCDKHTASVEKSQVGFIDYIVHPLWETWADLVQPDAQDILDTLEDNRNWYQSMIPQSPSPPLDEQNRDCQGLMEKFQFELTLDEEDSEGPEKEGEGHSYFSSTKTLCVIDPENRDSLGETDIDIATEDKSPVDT
In short: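 Live HEK293 cells with a modified cyclic nucleotide-gated (CNG) channel report intracellular cAMP via membrane-potential dye fluorescence (ex 535/em 590 nm). Endogenous PDE-IV was targeted. Compounds were tested at up to 22.9 uM final; RO 20-1724 100 uM served as control.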

CC(C)C(=O)Cc1ccc2ccccc2n1
inactive: Potency [1] > 11.4 µM | activity change, negative = inhibition [2] -4.8% | activity change, negative = inhibition [4] 12.2% | activity, negative = inhibition [5] 3.27% | Potency [6] > 46 µM | Potency [7] > 9.22 µM | Potency [8] | Potency [9]
active: Potency [3] 3.16 µM

Oc1ccc2ccccc2c1C=NCc1c(O)ccc2ccccc12
inactive: Potency [1] > 11.4 µM | activity change, negative = inhibition [2] -5.07% | activity change, negative = inhibition [4] 12.6% | activity, negative = inhibition [5] -21.2% | Potency [6] > 46 µM | Potency [7] > 9.22 µM | Potency [8] | Potency [9]
active: Potency [3] 1.58 µM

NCCSS(=O)(=O)CCN
inactive: Potency [1] > 11.4 µM | activity change, negative = inhibition [2] 7.23% | activity change, negative = inhibition [3] -17.1% [at 2.29 µM] | activity change, negative = inhibition [4] 7.63% | activity, negative = inhibition [5] -25% | Potency [6] > 46 µM | Potency [7] > 9.22 µM | Potency [8] | Potency [9]

O=C(O)CSCCc1ccccc1
inactive: Potency [1] > 11.4 µM | activity change, negative = inhibition [2] 6.88% | Potency [3] | activity change, negative = inhibition [4] -11.5% | activity, negative = inhibition [5] 16.8% | Potency [6] > 46 µM | Potency [7] > 9.22 µM | Potency [8] | Potency [9]

Nc1ncnc2c1nc(-c1ccccc1)n2[C@H]1O[C@@H](CO)[C@@H](O)[C@H]1O
inactive: Potency [1] > 11.4 µM | activity change, negative = inhibition [2] -9.23% | activity change, negative = inhibition [3] -16.8% [at 2.29 µM] | activity change, negative = inhibition [4] 6.55% | activity, negative = inhibition [5] 1.65% | Potency [6] > 46 µM | Potency [7] > 9.22 µM | Potency [8] | Potency [9]

Nc1ncnc2c1ncn2[C@H]1O[C@@H](CO)[C@@H](O)[C@H]1N
inactive: Potency [1] > 11.4 µM | activity change, negative = inhibition [2] -9.35% | Potency [3] | activity change, negative = inhibition [4] -3.9% | activity, negative = inhibition [5] 5.68% | Potency [6] > 46 µM | Potency [7] > 9.22 µM | Potency [8] | Potency [9]

Cc1cc(C)c2nc3c(c([C@H](O)[C@@H]4CCCCN4)c2c1)CC/C3=C/c1ccc(Cl)cc1
inactive: Potency [1] > 11.4 µM | activity change, negative = inhibition [2] 4.75% | Potency [3] | activity change, negative = inhibition [4] -2.24% | activity, negative = inhibition [5] 1.11% | Potency [6] > 46 µM | Potency [7] > 9.22 µM | Potency [8] | Potency [9]

CC(C)(N=NC(C)(C)C1=NCCN1)C1=NCCN1
inactive: Potency [1] > 11.4 µM | activity change, negative = inhibition [2] 3.01% | Potency [3] | activity change, negative = inhibition [4] 7.08% | activity, negative = inhibition [5] 3.73% | Potency [6] > 46 µM | Potency [7] > 9.22 µM | Potency [8] | Potency [9]

c1cc2c(cc1C(N1CCNCC1)N1CCNCC1)OCO2
inactive: Potency [1] > 11.4 µM | activity change, negative = inhibition [2] 1.84% | activity change, negative = inhibition [3] -3% [at 2.29 µM] | activity change, negative = inhibition [4] 8.42% | activity, negative = inhibition [5] -2.48% | Potency [6] > 46 µM | Potency [7] > 9.22 µM | Potency [8] | Potency [9]

O=S(=O)(c1ccc(Br)cc1)N1CCN(S(=O)(=O)c2ccc(Br)cc2)CC1
inactive: Potency [1] > 11.4 µM | activity change, negative = inhibition [2] 14.8% | Potency [3] | activity change, negative = inhibition [4] -0.352% | activity, negative = inhibition [5] 5.43% | Potency [6] > 46 µM | Potency [7] > 9.22 µM | Potency [8] | Potency [9]

Oc1cccnc1CN1CCCCC1
inactive: Potency [1] > 11.4 µM | activity change, negative = inhibition [2] -3.72% | Potency [3] | activity change, negative = inhibition [4] 11.7% | activity, negative = inhibition [5] 16.8% | Potency [6] > 46 µM | Potency [7] > 9.22 µM | Potency [8] | Potency [9]

O=C(NNC(=O)c1ccncc1)c1ccncc1
inactive: Potency [1] > 11.4 µM | activity change, negative = inhibition [2] 4.63% | Potency [3] | activity change, negative = inhibition [4] 6.39% | activity, negative = inhibition [5] 2.81% | Potency [6] > 46 µM | Potency [7] > 9.22 µM | Potency [8] | Potency [9]

O=C(O)[C@H](CCc1ccccn1)c1ccccc1
inactive: Potency [1] > 11.4 µM | activity change, negative = inhibition [2] -0.682% | Potency [3] | activity change, negative = inhibition [4] -1.01% | activity, negative = inhibition [5] 0.534% | Potency [6] > 46 µM | Potency [7] > 9.22 µM | Potency [8] | Potency [9]

Cc1cc2nc([C@H](C)C(=O)c3ccc(Cl)cc3)c(=O)[nH]c2cc1C
active: Potency [3] 0.501 µM
inactive: Potency [1] > 11.4 µM | activity change, negative = inhibition [2] -1.07% | activity change, negative = inhibition [4] -5.22% | activity, negative = inhibition [5] -18.7% | Potency [6] > 46 µM | Potency [7] > 9.22 µM | Potency [8] | Potency [9]

CC(=O)O[C@]1(C)N=NC2(CCCCC2)O1
inactive: Potency [1] > 11.4 µM | activity change, negative = inhibition [2] 0.791% | Potency [3] | activity change, negative = inhibition [4] 3.95% | activity, negative = inhibition [5] 16.1% | Potency [6] > 46 µM | Potency [7] > 9.22 µM | Potency [8] | Potency [9]
